Bioassay records deposited in PubChem by several laboratories.
Only some compounds are listed: those with a hit (about 1.3% of all), similar ones and a draw of the others.
GC-B act – GC-B (human) receptor activation; actives 0.11% (n = 370,000); activation, % at 10 µM; HEK293-GC-B cells, CNP EC30, cGMP TR-FRET; 0% at EC30 CNP, 100% saturating CNP; AID 1920062; P20594;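 active = activation at 10 µM reaching about 35% in either raw or pattern-adjusted values, limit read from the data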
GC-A act – GC-A (human) enzyme activation; actives 0.14% (n = 370,000); HEK293 GC-A cells, cGMP TR-FRET, EC30 ANP; 0% at EC30 ANP, 100% saturating ANP; activation, % at 10 µM; P16066; in the data active = activation above about 40%
KLK7 zymogen act – proKLK7 (human) activation, primary screen; AID 652039; purified proKLK7, EDANS-DABCYL substrate fluorescence; 100% is mature enzyme control, 0% vehicle; P49862; actives 0.9% (n = 370,000); activation, % at 7 µM;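 active = activation above the mean of all tested compounds plus 3 SD, computed per campaign excluding outliers beyond control limits, cut at about 13% in these data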
HIF activator – HIF pathway transcriptional activation | U2OS HRE-luciferase reporter, luminescence; normalized: DMSO 0%, desferrioxamine 100% | activation, % at 7.5 µM (by protocol) | actives 0.32% (n = 300,000);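 active = mean activation of at least 10% of the iron chelator positive control signal, with at least half of replicates also reaching 10%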
KLK7 act conf – confirmation of human kallikrein-7 zymogen activators. AID 686949. shares compounds with KLK7 zymogen act. purified proKLK7, EDANS-DABCYL substrate fluorescence; scaled: vehicle 0, mature enzyme 100. activation, % at 7 µM. actives 68% (n = 3,200);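 active = activation, as change over the incubation, above the mean of all tested compounds plus 3 SD, cut at about 13% in these data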
EDANS interfere – optically interferes with EDANS-DABCYL signal, flagging KLK7 hits. shares compounds with KLK7 zymogen act. EDANS-DABCYL substrate fluorescence interference, no enzyme, 4 h; solvent 0%, active enzyme control 100%. activation, % at 7 µM. actives 80% (n = 3,200);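 active = activation above the all-compound mean plus 3 SD, ignoring values outside control-based bounds, cut at about 4.8% in these data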;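 also: value is the 4 h activation minus the activation read at time zero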
K7 EDANS ctr – counter-screen for kallikrein-7 activators: EDANS-DABCYL interference, dose response. shares compounds with KLK7 zymogen act. actives 20% (n = 250). EDANS-DABCYL peptide fluorescence interference, no enzyme. EC50, µM;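 active = compounds that raise the fluorescence signal in this interference counterscreen, with EC50 at or below 10 µM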;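 also: intact quenched peptide substrate alone read at 355 nm excitation and 520 nm emission; signal is fluorescence gain from T0 to T4 after four hours at room temperature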
* = called active by the depositor; / = not tested or not shown.

SMILES	GC-B act	GC-A act	KLK7 zymogen act	HIF activator	KLK7 act conf	EDANS interfere	others
COCCNC(=O)/C(C#N)=C/c1c(N2CCN(C)CC2)nc2c(C)cccn2c1=O	-3.2	4.9	6.0	0.2	/	/
COc1cc2c(cc1OC)C(C1C(=O)CCCC1=O)N(C(=O)CCl)CC2 (stereo not given)	-0.8	4.8	190.9*	-0.2	6.4	9.2*
CCCCn1nc(C(=O)Oc2ccc3c(C)cc(=O)oc3c2)c2ccccc2c1=O	-13.6	-42.9	45.4*	-0.4	64.0*	69.0*
Cc1ccc(-c2[nH]c(-c3ccc(C(=O)O)cc3)nc2-c2ccccc2)cc1	-3.9	-0.9	32.7*	0.1	67.2*	68.6*
CCN(CC)CCn1nc2c3c(cccc3c1=O)-c1ccccc1-2	1.0	9.6	17.5*	29.2*	-5.1	-14.5
c1ccc(-c2nn(Cc3ncco3)c3ccccc23)cc1	-9.6	-2.6	/	/	/	/
COC(=O)[C@H](C(C)C)N(CCc1cn(Cc2ccc(C)cc2)nn1)S(=O)(=O)c1ccc(F)cc1Br	0.4	0.5	0.1	/	/	/
Cc1cc2c(cc1S(=O)(=O)N1CCN(c3cccc(C(F)(F)F)c3)CC1)OCC(=O)N2	-0.3	-9.5	0.1	-3.7	/	/
CCn1c(=N)c(C(=O)NC)cc2c(=O)n3cccc(C)c3nc21	-10.0	11.9	75.6*	/	67.3*	72.9*
COc1ccc(C2=CC(c3ccc(OC)c(OC)c3)n3nnnc3N2)c(OC)c1 (stereo not given)	1.2	7.1	15.8*	-1.3	10.9	-15.4
CN(Cc1ccccc1)C(=O)OCc1cn(Cc2ccc(C(F)(F)F)cc2)nn1	8.3	0.3	0.3	/	/	/
CNc1cncc(-c2ccc(C)cc2)n1	0.4	-0.5	30.0*	/	41.2*	40.7*
O=C(Nc1cccc(-c2cn3cccnc3n2)c1)c1ccco1	-3.4	0.0	/	0.1	/	/
O=C(O)c1cc2ccc(O)cc2oc1=O	4.8	10.3	104.4*	/	65.2*	73.4*
N#CCSc1nc2c(cc1C#N)CCCCCC2	-6.8	-3.0	14.8*	/	34.0*	33.4*
CC1(C)CC(NC(=O)c2ccc(F)cc2)CC(C)(C)N1	-0.3	-6.4	0.1	/	/	/
CC(=O)Nc1ccc2nc(-c3cccn3C)[nH]c2c1	-0.2	-6.7	1.1	0.6	/	/
CCCCN1C(=O)N2Cc3cc(OC)ccc3C2CS1(=O)=O (stereo not given)	5.5	-1.8	-0.4	/	/	/
CN(C)c1nc(C(F)(F)F)cc(=O)[nH]1	1.7	0.7	0.5	-0.4	/	/
Nc1ccc(-c2nc3c(Cl)cc(N)cc3[nH]2)cc1	-6.2	-0.1	41.8*	-0.2	79.0*	68.7*
CCCC1CCC2(CC1)CCC2OC(=S)Nc1ccc(Br)cc1 (stereo not given)	-4.5	-0.1	/	/	/	/
N=c1c(C(=O)NCCN2CCOCC2)cc2c(=O)n3ccccc3nc2n1CCCN1CCOCC1	3.9	10.7	14.4*	0.5	4.0	5.0*
CC1=C(C#N)C(C)C2=C(CC(C)(C)CC2=O)N1 (stereo not given)	7.6	1.5	16.2*	0.3	39.2*	40.4*
CSCC[C@H](NC(=O)COc1cc2c(c3oc(=O)c(C)c(C)c13)CCC(C)(C)O2)C(=O)O	-1.2	-2.5	57.1*	0.2	67.3*	72.8*
Cc1c2ccccc2nc2c(F)c(NCCO)c(F)c(F)c12	-1.4	7.3	0.2	-0.4	/	/
SMILES	GC-B act	GC-A act	KLK7 zymogen act	HIF activator	KLK7 act conf	EDANS interfere	others
COc1ccccc1NC(=O)c1cc2c(s1)-c1ccccc1S(=O)(=O)C2	-5.8	-2.8	14.9*	-0.3	-18.9	-31.5
CC(=O)c1ccc(-c2ccc(C(=O)N3CCN(c4ccc(F)cc4)CC3)o2)cc1	0.8	0.4	0.8	0.4	/	/
COc1ccc(-n2c(SCc3cccc4ccccc34)nnc2-c2ccccc2)cc1	-18.7	-26.7	0.2	/	/	/
O=C1CCCC(=O)C1C1c2ccccc2CCN1C(=O)CCl (stereo not given)	-5.1	-1.7	-0.2	-0.1	/	/
Cc1cccn2c(=O)c3cc(C(=O)NC4CCCCC4)c(=N)n(CCN4CCOCC4)c3nc12	-0.6	8.1	8.4	0.2	/	/
CCOC(=O)[C@]12CCCC=C1N(Cc1ccc(OC)cc1)C(=O)[C@@H]2CC(=O)NCc1ccc(OC)c(OC)c1	0.9	-2.2	0.2	/	/	/
CCOc1ccc(Nc2cc(C)nc(N3CCOCC3)n2)cc1	-3.6	-0.5	-0.5	0.4	/	/
O=c1c2cccc3c2c(nn1CN1CCOCC1)-c1ccccc1-3	/	/	/	0.2	/	/
CCCCCCCCN1C(=O)[C@@H](CC(=O)NCc2ccc(C)o2)C[C@@]2(C(=O)OC)C1=C[C@H](C(C)C)O[C@@H]2C1CC1	-8.1	-0.8	0.6	/	/	/
COc1ccccc1-c1c(C)oc2c(CN3CCOCC3)c(O)ccc2c1=O	2.6	1.7	65.9*	-0.5	69.3*	78.9*
COCCCNC(=O)/C(C#N)=C/c1c(N2CCN(c3ccccc3)CC2)nc2ccccn2c1=O	2.4	-2.4	11.9	1.3	/	/
O=S1(=O)c2ccc(Br)cc2OC[C@@H](Cc2ccccc2)N1Cc1cn(Cc2ccc(F)cc2)nn1	8.9	-1.8	0.7	/	/	/
COc1cc(NC(=O)C(OC(=O)CNC(=O)c2ccccc2)c2ccccc2)cc(C(F)(F)F)c1 (stereo not given)	-3.3	-0.6	/	/	/	/
COc1cc(C(Nc2ccccn2)c2c(NC(=O)c3ccco3)sc(C)c2C)cc(OC)c1OC (stereo not given)	-12.6	-19.9	25.6*	-0.1	-34.4	-31.6
CNc1ccc(Cl)cc1C(N)=O	-1.9	2.0	16.6*	-1.0	10.8	20.0*
Cc1c(-c2cccc(NC(=O)c3ccco3)c2)nc2ncccn12	-0.7	0.8	91.0*	1.3	68.7*	80.8*
CC(=O)c1ccc(-c2ccc(C(=O)NCC3CCCO3)o2)cc1 (stereo not given)	1.2	1.9	29.5*	0.3	42.7*	45.0*
CC1Nc2nc(N(C)C)[nH]c(=O)c2NC1C (stereo not given)	-1.1	-0.3	19.3*	/	12.4	17.6*
CCCCOC(=O)c1ccc(NC(=O)C(=O)NCCN(CC)CC)cc1	0.5	4.4	-0.8	-0.1	/	/
CCNc1nc2nc3ccc(C)cn3c(=O)c2cc1C(=O)NCC1CCCO1 (stereo not given)	0.0	17.0	74.6*	-0.3	69.2*	68.8*
Cc1[nH]nc2c1C(c1ccoc1)C(C#N)=C(N)O2 (stereo not given)	-1.2	-1.2	-0.1	-0.3	/	/
CC(c1nc2ccccc2[nH]1)n1c(=O)c(-c2cccs2)nc2ccccc21 (stereo not given)	-6.0	-9.7	189.9*	/	21.8*	-24.6	K7 EDANS ctr=7.55*
CCN1c2cccc3cccc(c23)S1(=O)=O	-1.0	5.3	8.3	0.0	/	/
